Results from ChEMBL document CHEMBL4513216, “Probing the Open Global Health Chemical Diversity Library for Multistage-Active Starting Points for Next-Generation Antimalarials” (ACS Infect Dis, 2020).
The whole screen tested about 69,000 compounds, of which about 8,600 (12%) showed an effect of 50% or more. Shown is part of a subset that was picked to be rich in strong results.

The compounds below were run on Plasmodium berghei (assay: Screen against P. berghei liver stage (PbLuc), transformed with Luciferase, at 10uM). Conditions: tested at 10 uM.
Format: functional, HepG2
In the case of `CCC(C)C(=O)N(Cc1ccccn1)C1CC1` (centres undefined), the INHIBITION is reported as 36.9%.
With `CCOCC1CN(C(=O)c2ccoc2)Cc2cnn(C)c21` (centres undefined) the INHIBITION was 15.6%.
`CCc1[nH]c2c(CNc3cncc(C(=O)N(C)C)n3)cc(C)cc2c1C` was tested, and the INHIBITION was 14.3%.
Compound `Cc1ccc(C(=O)NCC(C)Cn2ccnc2C)c(=O)[nH]1` (centres undefined) has an INHIBITION of 55.5%.
With `O=C1CCC(c2nc(C3CCN(C(=O)Cc4cccs4)CC3)no2)N1` (centres undefined) the INHIBITION was -31.1%.
`CCn1cc(-c2cc(-c3ccn(C)c3)nc(N)c2C#N)cc1C#N` showed an INHIBITION of 81.1%.
In the case of `Cc1cc(C2CCCN2C(=O)NCc2cccnc2)on1` (centres undefined), the INHIBITION is reported as 55%.
Compound `COCC(=O)N1CC[C@]2(O)CCN(C(=O)CCc3ccsc3)C[C@@H]2C1` has an INHIBITION of 26.9%.
In the case of `Nc1nc(N2CCCC(COc3ccc(F)cc3)C2)c2nc[nH]c2n1` (centres undefined), the INHIBITION is reported as 33.7%.
`CCOc1c(OC)cc(C=Cc2ncc(C(=O)NC)s2)cc1OC` gave an INHIBITION of 52.6%.
`c1ccc2c(Cc3nnc([C@H]4CCN(C5CCC5)C4)o3)c[nH]c2c1` showed an INHIBITION of -4.88%.
With `Cc1ccccc1N1CCN(C(=O)c2ncc(F)cc2F)C(C)C1` (centres undefined) the INHIBITION was 33%.
`Cc1ccc(CN2CCC[C@@H]3CN(C(=O)c4ccco4)C[C@@H]32)o1` was tested, and the INHIBITION was -2.35%.
`CCN(CC)C(=O)[C@@H]1C[C@@H](N)CN1c1nc(N2CCCC2)nc(C)c1C` showed an INHIBITION of 33.4%.
In the case of `Cc1noc(C)c1CNc1cccc(C(=O)N(C)c2ccccc2)c1`, the INHIBITION is reported as 59.1%.
`O=C(NCCCC(=O)N1CCN(CC2CC2)c2ccccc21)C1CC1` gave an INHIBITION of 22.8%.
For `CCS(=O)(=O)N1CCCn2nnc(CNC(C)=O)c2C1`, the INHIBITION was 52.1%.
`CCOCCCn1c(NC(=O)c2ccc(C)nc2)nc2ccccc21` was tested, and the INHIBITION was 37.2%.
In the case of `CC(=O)c1cccc(NC(=O)COc2c(C)n(C)ccc2=O)c1`, the INHIBITION is reported as -19%.
`COc1cccc(NC(=O)c2cc3c([nH]c2=O)CCCC3=O)c1` gave an INHIBITION of -37.6%.
With `c1coc(CN2C[C@@H]3OCCN(CCN4CCCC4)[C@@H]3C2)c1` the INHIBITION was 36.4%.
In the case of `O=C(c1nc(Cc2c[nH]c3ccccc23)no1)N1CCCC1`, the INHIBITION is reported as 25.2%.
`OCCNc1nccc(-c2c[nH]nc2-c2ccco2)n1` was tested, and the INHIBITION was -43.4%.
In the case of `CCCOc1ccc(C2SCC(=O)Nc3c2c(=O)[nH]n3C(C)C)cc1` (centres undefined), the INHIBITION is reported as 15.1%.
`CCn1cc2c(n1)C(COC)CN(Cc1ccoc1)C2` (centres undefined) gave an INHIBITION of 58.7%.
`O=C(NC1CCN(C2CC2)CC1)c1cn(-c2ccc(Cl)cc2)nn1` showed an INHIBITION of -6.51%.
For `CC(C)NC(=O)C1CN(C(=O)CCc2ccccc2)CC12CCOCC2` (centres undefined), the INHIBITION was 20.9%.
`Cc1c(CN2CCCC2(C)C(=O)NC2CCCC2)cnn1C` (centres undefined) showed an INHIBITION of 1.62%.
`COc1ccc(C2CCCN2Cc2nc3c(cnn3C)c(=O)[nH]2)cc1` (centres undefined) showed an INHIBITION of -5.25%.
Compound `CN1CCC2(CC1)CN(C(=O)c1ccncc1)Cc1ccccc12` has an INHIBITION of 57.9%.
Compound `CC(O)c1cn(CC2CCN(C(=O)c3cscn3)CC2)nn1` (centres undefined) has an INHIBITION of 30.3%.
Compound `CCOc1ccc(C(=O)CCC(=O)NCCc2nncn2CC)cc1C` has an INHIBITION of 15%.
`CCn1cc(N)c(-c2nnc3n2CCCC3)n1` gave an INHIBITION of 21.9%.
For `COc1ccc2c(c1)NC(C1CCN(C(=O)C(C)C)CC1)NS2(=O)=O` (centres undefined), the INHIBITION was -12.3%.
`Cc1nc(SC2CCN(c3sccc3C#N)C2=O)oc1C` (centres undefined) gave an INHIBITION of 51.5%.
`CC1(c2ncc(CN3CCN(c4ncccn4)CC3)cn2)CCCCO1` (centres undefined) was tested, and the INHIBITION was 23.15%.
`CC(C)=CCN1C[C@@H]2CC[C@H]1CN(Cc1coc(C)n1)C2` gave an INHIBITION of 55%.
Compound `Cc1n[nH]cc1CNCc1cccc(OCC(F)(F)F)c1` has an INHIBITION of 66.3%.
`N#Cc1nc(COc2ccc3c(c2)OCO3)oc1N1CCCC1` showed an INHIBITION of 45.2%.
`COc1cccc(C(=O)N2C[C@@H](CN(C)CCO)[C@@H](CO)C2)c1C` gave an INHIBITION of 20.6%.
`COCC1CC2(CCN(S(=O)(=O)C3CC3)CC2)CN1c1ncccn1` (centres undefined) showed an INHIBITION of 19.5%.
Work on `CC(C)Cc1nc(C[S+]([O-])CC(=O)NCc2ccccc2)no1` (centres undefined) yielded an INHIBITION of -5.1%.
In the case of `CN(C(=O)CCc1nc(C2CC2)no1)c1cc(C#N)c2ccccc2n1`, the INHIBITION is reported as 23.1%.
Work on `CCCc1cc(C(=O)N[C@@H](CO)[C@@H](O)c2ccccc2)n(C)n1` yielded an INHIBITION of 20.3%.
`CC(C)C(C(=O)N1CCN(c2nccs2)CC1)n1cncn1` (centres undefined) gave an INHIBITION of 5.03%.
With `CN(CCO)C[C@@H]1CN(C2CCN(c3ccccc3Cl)CC2)C[C@@H]1CO` the INHIBITION was 55.2%.
`O[C@H]1CN(Cc2ccc3c(c2)OCCO3)CC[C@@]12CCCO2` showed an INHIBITION of 19.6%.
`Cn1cc(N2CC3(CCN(Cc4ccsc4)CC3)OCC2=O)cn1` showed an INHIBITION of 54.4%.
With `Cc1nc(CN2C[C@H]3C[C@H](C(=O)NCC4CC4)N(C)[C@H]3C2)cs1` the INHIBITION was 19.8%.
Compound `CN(C)C(=O)[C@@H]1CCO[C@@H]2CCN(c3ncccn3)C[C@@H]21` has an INHIBITION of 8.85%.
Compound `Cc1ccc(N2CCN(c3ccccc3C)CC2C)nn1` (centres undefined) has an INHIBITION of 59.9%.
`CCS(=O)(=O)N1C[C@H]2CN(Cc3cccc(C)c3)C(=O)[C@H]2C1` gave an INHIBITION of -1.36%.
In the case of `CC(C)(C)CN(CCC#N)C(=O)c1cccc(CC#N)c1`, the INHIBITION is reported as 80%.
Compound `COCCN1CCCC(c2ncc(C(=O)N(C)C)c(C)n2)C1` (centres undefined) has an INHIBITION of 9.98%.
With `O=C(C[C@@H]1COC[C@H]2CN(Cc3ccc(F)cc3)C[C@@H]12)N1CCCCO1` the INHIBITION was -13.4%.
`COCCN1CCC12CCN(C(=O)c1ccc3[nH]ccc3c1)C2` (centres undefined) gave an INHIBITION of 27.6%.
In the case of `CC(=O)Nc1ccc(Cl)c(C(=O)N(C)C(C)c2ccon2)c1` (centres undefined), the INHIBITION is reported as 18.3%.
`Cc1nc(C)n(Cc2cccc(NC3CCN(C)C3=O)c2)n1` (centres undefined) gave an INHIBITION of -41.6%.
Work on `COc1ccc(C)cc1C(C)NC(=O)Cn1ccc(=O)n(C)c1=O` (centres undefined) yielded an INHIBITION of -25.9%.
With `Cc1nc(CCNC(=O)CC2CCN(C(C)C)CC2)sc1Cl` the INHIBITION was 60.9%.
Compound `Cn1nc(C(=O)N2CCCCC2c2nc3cc(F)ccc3[nH]2)ccc1=O` (centres undefined) has an INHIBITION of 11.8%.
`COCCN(C)CC(=O)N1C[C@@H]2CC[C@H]1CN(C(=O)c1ccncc1)C2` gave an INHIBITION of 8.57%.
`COc1cccc(CNC(=O)c2nc3c(s2)CCN(C(C)=O)CC3)c1` gave an INHIBITION of 10.1%.
Work on `O=C(O)c1ccccc1-c1ccc(CN2CC(c3ccncn3)C2)o1` yielded an INHIBITION of 6.1%.
`Cc1ccc(N2CC(c3nccc(C)n3)C2)nn1` gave an INHIBITION of 19.64%.
For `CCOCC(=O)N1CCCC2(CCN(c3ccccc3)C2=O)C1` (centres undefined), the INHIBITION was 33.4%.
`O=S(=O)(NCc1ccccc1)Nc1ccc(-n2ccnc2)cc1` showed an INHIBITION of 44.8%.
Compound `c1cnc(N2CCO[C@H]3CN(Cc4cc[nH]n4)C[C@H]32)cn1` has an INHIBITION of -15.3%.
`CO[C@@H]1CCN(Cc2ccoc2)[C@H]1Cc1ccccc1` gave an INHIBITION of 29.5%.
For `CCC1c2ccccc2CCN1CCNS(C)(=O)=O` (centres undefined), the INHIBITION was 18%.
With `Cc1ccc2c(c1)OC(C)CN2C(=O)c1c[nH]c(C)cc1=O` (centres undefined) the INHIBITION was 26.9%.
`COc1ccc(CCC(=O)N2CCNCC2C(=O)N2CCOCC2)cc1` (centres undefined) gave an INHIBITION of 30.3%.
`Cc1cccc(NC2CCN(C(=O)Nc3cc(F)ccc3F)CC2)n1` showed an INHIBITION of -7.35%.
`CCC1CCC(NCCN2CCOCC2)CC1` (centres undefined) was tested, and the INHIBITION was 49.4%.
